From the supplement of paper PMC9950053
Where a name gives a salt, the structure may show the parent alone.

Tested on: Danio rerio larvae (5 dpf)
Assay: startle (activity period 16 minus period 15, 20-s interval sound) minus DMSO control (percentage points); higher = stronger startle response than DMSO larvae
Conditions: 10 µM; exposure time: 3 h pre-incubation + 3 h imaging
Method: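 Wild-type 5 dpf zebrafish larvae (n=48 per drug, 96-well plates, 28.5 °C) were exposed to Tocris FDA-approved library compounds at 10 µM (0.1% DMSO) for 3 h before and 3 h during imaging. Images were taken every 6 s during visual and acoustic stimuli, and larvae were tracked with Z-LaP Tracker. Each measure is the treated-group mean minus the DMSO control mean (n=844), in percentage points. This mapping covers compounds with 5-character plate codes.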

Compound	startle
OCCN1C[C@H](O)[C@@H](O)[C@H](O)[C@H]1CO [Miglitol]	-0.148
OC(c1cc(C(F)(F)F)nc2c(C(F)(F)F)cccc12)C1CCCCN1 (configuration not stated) [Mefloquine hydrochloride]	-13.1
CCCC1O[C@@H]2C[C@H]3[C@@H]4CCC5=CC(=O)C=C[C@]5(C)[C@H]4[C@@H](O)C[C@]3(C)[C@]2(C(=O)CO)O1 (some centres not stated) [Budesonide]	-5.13
N#Cc1ccc2[nH]cc(CCCCN3CCN(c4ccc5oc(C(N)=O)cc5c4)CC3)c2c1 [Vilazodone hydrochloride]	-7.54
C[C@H]1O[C@H](O[C@H]2[C@H](O)[C@@H](O)[C@@H](O[C@H]3[C@H](O)[C@@H](O)C(O)O[C@@H]3CO)O[C@@H]2CO)[C@H](O)[C@@H](O)[C@@H]1N[C@H]1C=C(CO)[C@@H](O)[C@H](O)[C@H]1O (some centres not stated) [Acarbose]	-7.07
CNCc1ccc(-c2[nH]c3cc(F)cc4c3c2CCNC4=O)cc1 [Rucaparib camsylate]	-4.48
O=C(O)C[C@H](O)C[C@H](O)/C=C/c1c(C2CC2)nc2ccccc2c1-c1ccc(F)cc1 [Pitavastatin calcium]	2.76
C[C@@H]1C[C@H]2[C@@H]3CCC4=CC(=O)C=C[C@]4(C)[C@@]3(F)[C@@H](O)C[C@]2(C)[C@@]1(O)C(=O)CO [Dexamethasone]	-0.0968
COc1cc(N)c(Cl)cc1C(=O)NC1CCN(CCCOc2ccc(F)cc2)CC1OC (configuration not stated) [Cisapride]	-1.14
CNS(=O)(=O)Cc1ccc2[nH]cc(CCN(C)C)c2c1 [Sumatriptan succinate]	2.1
CC(=O)Oc1cc2c(s1)CCN(C(C(=O)C1CC1)c1ccccc1F)C2 (configuration not stated) [Prasugrel]	-11.4
CNC(=O)c1cc(Oc2ccc(NC(=O)Nc3ccc(Cl)c(C(F)(F)F)c3)cc2)ccn1 [Sorafenib]	-3.34
CCCCCCCN(CC)CCCC(O)c1ccc(NS(C)(=O)=O)cc1 (configuration not stated) [Ibutilide hemifumarate]	-4.59
Clc1ccc2nsnc2c1NC1=NCCN1 [Tizanidine hydrochloride]	-2.98
CCCc1nn(C)c2c(=O)[nH]c(-c3cc(S(=O)(=O)N4CCN(C)CC4)ccc3OCC)nc12 [Sildenafil citrate]	-1.15
C#CCN[C@@H]1CCc2ccccc21 [Rasagiline mesylate]	3.19
O=C1CCc2ccc(OCCCCN3CCN(c4cccc(Cl)c4Cl)CC3)cc2N1 [Aripiprazole]	-3.31
CC(C)OC(=O)C(C)(C)Oc1ccc(C(=O)c2ccc(Cl)cc2)cc1 [Fenofibrate]	-5.75
CC(=O)Nc1ccc(O)cc1 [Acetaminophen]	0.242

Compound	startle
CC(C)(C(=O)O)c1ccc(C(O)CCCN2CCC(C(O)(c3ccccc3)c3ccccc3)CC2)cc1 (configuration not stated) [Fexofenadine hydrochloride]	3.14
N#C[C@@H]1C[C@@H]2C[C@@H]2N1C(=O)[C@@H](N)C12CC3CC(CC(O)(C3)C1)C2 [Saxagliptin hydrochloride]	4.83
Cc1cc2c(s1)Nc1ccccc1N=C2N1CCN(C)CC1 [Olanzapine]	2.27
O=c1n(CCCN2CCN(c3cccc(Cl)c3)CC2)nc2ccccn12 [Trazodone hydrochloride]	3.18
CN(C)CCc1c[nH]c2ccc(C[C@H]3COC(=O)N3)cc12 [Zolmitriptan]	2.75
CC[C@H]1OC(=O)[C@H](C)[C@@H](O[C@H]2C[C@@](C)(OC)[C@@H](O)[C@H](C)O2)[C@H](C)[C@@H](O[C@@H]2O[C@H](C)C[C@H](N(C)C)[C@H]2O)[C@](C)(O)C[C@@H](C)CN(C)[C@H](C)[C@@H](O)[C@]1(C)O [Azithromycin]	2.55
CN[C@H]1CC[C@@H](c2ccc(Cl)c(Cl)c2)c2ccccc21 [Sertraline hydrochloride]	2.62
COc1ccccc1Oc1c(NS(=O)(=O)c2ccc(C(C)(C)C)cc2)nc(-c2ncccn2)nc1OCCO [Bosentan]	7.41
COc1ccccc1OCC(O)CN1CCN(CC(=O)Nc2c(C)cccc2C)CC1 (configuration not stated) [Ranolazine dihydrochloride]	2.16
COc1cc([C@@H]2c3cc4c(cc3[C@@H](O[C@@H]3O[C@@H]5CO[C@@H](C)O[C@H]5[C@H](O)[C@H]3O)[C@H]3COC(=O)[C@H]23)OCO4)cc(OC)c1O [Etoposide]	-0.943
CCc1nc(N)nc(N)c1-c1ccc(Cl)cc1 [Pyrimethamine]	1.66
NC(=O)OCC(COC(N)=O)c1ccccc1 [Felbamate]	1.44
OCc1cc(C(O)CNCCCCCCOCCCCc2ccccc2)ccc1O (configuration not stated) [Salmeterol xinafoate]	-4.63
CN(C)C(=N)NC(=N)N [Metformin hydrochloride]	-2.04
CC(C)COCC(CN(Cc1ccccc1)c1ccccc1)N1CCCC1 (configuration not stated) [Bepridil hydrochloride]	-3.27
COCCc1ccc(OCC(O)CNC(C)C)cc1 (configuration not stated) [Metoprolol tartrate]	4.47
COc1cc2nccc(Oc3ccc(NC(=O)C4(C(=O)Nc5ccc(F)cc5)CC4)cc3)c2cc1OC	-3.85
NS(=O)(=O)c1cc2c(cc1Cl)NC(C1CC3C=CC1C3)NS2(=O)=O (configuration not stated) [Cyclothiazide]	1.22
